# Results as given in the supplement of paper PMC10933113.
# A number with no mark means an inactive call.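 How the source made its calls: active = curve rank above 3; inactive = curve rank 0.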
# Tested on: KeratinoSens (HaCaT ARE-luciferase) cells
# Test: Nrf2/ARE luciferase activation call in qHTS KeratinoSens assay (1 = active, 0 = inactive)
row,Structure (SMILES),Nrf2/ARE luciferase activation call
1,CCCCn1cc[n+](C)c1.O=S(=O)([N-]S(=O)(=O)C(F)(F)F)C(F)(F)F,not active ARE inducer (skin sensitizer alert)
2,CCCCCCCCCCCCCC[P+](CCCCCC)(CCCCCC)CCCCCC.O=S(=O)([N-]S(=O)(=O)C(F)(F)F)C(F)(F)F,not active ARE inducer (skin sensitizer alert)
3,CCn1cc[n+](C)c1C.O=S(=O)([N-]S(=O)(=O)C(F)(F)F)C(F)(F)F,not active ARE inducer (skin sensitizer alert)
4,CCCCCCCCn1cc[n+](C)c1.O=S(=O)([N-]S(=O)(=O)C(F)(F)F)C(F)(F)F,not active ARE inducer (skin sensitizer alert)
5,O=C(O)c1ccccc1O.Oc1cccc2cccnc12,not active ARE inducer (skin sensitizer alert)
6,CCC[N+]1(C)CCCCC1.O=S(=O)([N-]S(=O)(=O)C(F)(F)F)C(F)(F)F,not active ARE inducer (skin sensitizer alert)
7,CCCC[N+](C)(CCCC)CCCC.O=S(=O)([N-]S(=O)(=O)C(F)(F)F)C(F)(F)F,not active ARE inducer (skin sensitizer alert)
8,CCCC[N+]1(C)CCCCC1.O=S(=O)([N-]S(=O)(=O)C(F)(F)F)C(F)(F)F,not active ARE inducer (skin sensitizer alert)
